Pf apPOL block: Pf-apPOL inhibitors, biochemical, fluorescence | Plasmodium falciparum apicoplast DNA polymerase (apPOL) | Recombinant Pf-apPOL, molecular beacon fluorescence, 1.5 h | inhibition, % at 10 µM | actives 0.25% (n = 210,000)
mHTT CaM bind: mutant huntingtin-calmodulin interaction inhibitors – biochemical, AlphaScreen, primary screen | AlphaScreen His-mHTT/GST-CaM binding, luminescence | actives 3.6% (n = 190,000) | inhibition, % at 15 µM | P42858;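 further: 0% = both proteins with DMSO and 100% = one protein alone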
The depositor's hits bear a star; i = inactive; · = not tested or not shown; ! = repeats disagree. In the library only some 3.6% were active in any assay of this set; here they are far more common. No stated cut-off is given here; in the data, active means inhibition above about 50%; inactive means the rest.

SMILES	Pf apPOL block	mHTT CaM bind
Cc1ccc(-c2nc3ccc(C)cn3c2NC(=O)C(C)(C)C)cc1	0	-2
O=C(Nc1ccc2c(c1)OCCO2)C1CCN(c2cc(N3CCSCC3)ncn2)CC1	-9	64*
CCc1ccc(S(=O)(=O)N=C2C=C(Nc3ccccc3OC)C(=O)c3ccccc32)cc1	0	93*
COc1cc(C2C(C#N)=C(N)N(c3cccc([N+](=O)[O-])c3)C3=C2C(=O)CCC3)cc(OC)c1OC (stereo not drawn)	85*	1
Cc1ccccc1-n1nc2c(c1NC(=O)C13CC4CC(CC(C4)C1)C3)CS(=O)(=O)C2	78*	11
C=CCNC(=O)c1csc2c1CCCCC2	-3	-2
OC(C#CC(O)(c1ccccc1)c1ccccc1)(c1ccccc1)c1ccccc1	-12	·
CCC(C)C(NC(=O)c1ccccc1NC(=O)c1ccco1)C(=O)N1CCCCC1 (stereo not drawn)	-3	1
O=C(c1cc2ccccc2o1)N1CCN(c2ccc(Cl)cc2[N+](=O)[O-])CC1	4	57*
CCOc1ccc(-c2csc(Nc3ccccn3)n2)cc1	4	13
Cc1cccc(CN2C(=O)CCc3c(C)nc(C)nc32)c1	51*	23
CN1CCN(C(=O)c2ccccc2N2CCC(NC(=O)c3cccs3)CC2)CC1	-9	1
COc1ccc(S(=O)(=O)N2CCN(Cc3ccc4c(c3)OCO4)CC2)cc1Br	0	15
COc1cccc(NC(=O)C2CCc3sc(C(=O)N4CCCC4)cc3C2)c1 (stereo not drawn)	-8	4
COc1cc(OC)cc(N2CCN(C(=O)c3cccc(C)c3)C(C)C2=O)c1 (stereo not drawn)	-2	1
Cc1ccc(CSc2nc3[nH]ncc3c(=O)n2-c2ccc(C)cc2)cc1	81*	14
CNCC(O)Cn1c2c(c3ccccc31)CCCC2 (stereo not drawn)	-12	14
CC1=C(C(N)=O)C(c2ccco2)C(C#N)=C(SCC(=O)Nc2cccc(Cl)c2C)N1 (stereo not drawn)	0	27
Cn1nc(C(=O)NCc2ccc(F)cc2)c2c1CCN(C(=O)c1cccs1)C2	-12	0
COC(=O)c1cnc2nc(C)ccc2c1Nc1cccc(Cl)c1	-5	11
O=c1c2c(-c3ccccc3)csc2nc2c3ccccc3c(N3CCCCC3)nn12	8	-5
Cc1ccc(-c2nc(N3CCC(C(N)=O)(N4CCCCC4)CC3)c3ccccc3n2)cc1	-3	53*
COc1ccccc1C(=O)N1CCc2c(c(-c3nnc(-c4ccccc4Cl)o3)nn2C)C1	-6	-6
COc1cccc(CNC(=O)C2CCN(c3nnc4cccc(C)n34)CC2)c1	-11	5
Cc1ccc(N2C(=O)CCS2(=O)=O)cc1S(=O)(=O)Nc1cccc2cccnc12	-120	75*
SMILES	Pf apPOL block	mHTT CaM bind
CCCS(=O)(=O)N1CCc2[nH]nc(-c3ccccc3)c2C1	-6	-3
COc1ccc(C2=CC(c3ccccc3Cl)n3ncnc3N2)cc1OC (stereo not drawn)	-3	5
Cc1ccccc1NC(=O)C1CC(=O)N(CCc2c[nH]c3ccc(Cl)cc23)C1 (stereo not drawn)	-2	56*
Cc1ccc2ncn(C3CCN(S(=O)(=O)c4ccccc4C)CC3)c(=O)c2c1	2	-4
Cc1cc(C(=O)N2CCCCC2C(=O)NC(C)C)no1 (stereo not drawn)	-2	-4
COc1ccc(C2=NOC(C(=O)Nc3ccc4c(c3)OCO4)C2)cc1OC (stereo not drawn)	-1	55*
COc1ccc(NC(=O)c2cc3c(n2C)CCN(Cc2cccc(C)c2)C3)c(OC)c1	-1	63*
Cc1csc(-c2coc3c(C)c(OC(=O)c4ccccc4Cl)ccc3c2=O)n1	-4	-11
COc1ccccc1C(=O)Nc1nc2n(n1)C(c1ccccc1)C=C(c1ccccc1)N2 (stereo not drawn)	-3	68*
COCCNC(=O)CCC1CCCN(C(=O)Nc2ccc(Cl)cc2)C1 (stereo not drawn)	0	1
COc1ccc(-c2csc(Nc3ccccc3)[n+]2CC(O)c2ccc([N+](=O)[O-])cc2)cc1 (stereo not drawn)	1	66*
c1ccc2c(C3Nc4cccc5cccc(c45)N3)cccc2c1	·	77*
O=C1NC(=Nc2ccccc2)S/C1=C/c1cc(Br)cc(Cl)c1O	-3	96*
COc1ccccc1N1CCN(C(=O)CN(c2ccccc2C)S(C)(=O)=O)CC1	-3	11
CC(CN1CCN(C)CC1)c1ccccc1 (stereo not drawn)	2	-8
COCCNc1nc(SCC(=O)Nc2cccc(C(F)(F)F)c2)nc2ccccc12	-2	67*
COc1ccccc1C1C(C#N)=C(N)SC(N)=C1C#N	-5	8
COc1ccc(-c2nc3ccccc3[nH]2)cc1	-4	10
Fc1cccc(NCc2ccco2)c1	2	14
COc1ccc(C2/C=C\CC(OCc3ccccc3)CC(=O)N2Cc2cccc(F)c2)cc1 (stereo not drawn)	-7	100*
Cc1cc(C(=O)c2ccccc2)ccc1OC(=O)C(C)(C)C	-1	-25
O=C(NCCc1ccccc1Cl)c1cc2n(n1)CCCN(Cc1ccc(F)cc1)C2=O	2	-2
COC(=O)c1nc2n(n1)C(c1ccccc1C)C1=C(CCCC1=O)N2 (stereo not drawn)	-5	-7
COc1ccccc1CNC(=O)c1sc2nc(C)nc(N3CCCCC3C)c2c1C (stereo not drawn)	-16	-1
O=C(OCc1cn([C@H]2C[C@H](c3ccccc3)N(CC3CCCCC3)C[C@@H]2O)nn1)c1ccccc1	-1	-4
SMILES	Pf apPOL block	mHTT CaM bind
Cc1ccc(NS(=O)(=O)c2ccccc2[N+](=O)[O-])cc1C	51*	12
CC(C)CN1CCn2cc(C(=O)N3CCN(c4ccccc4)CC3)nc2C1	-6	58*
CCNC(=O)c1ccc2c(c1)nnn2Cc1ccccc1	-6	-7
COc1ccc(OC)c(NC(=O)CCN2CCCC2)c1	-1	5
COc1ccc(CNc2ccc3[nH]ncc3c2)cc1C	12	65*
Cc1cc(C)cc(NCc2cc3c(cc2[N+](=O)[O-])OCO3)c1	-6	68*
CC(C)CC(=O)N1CCCC1c1cc(C(C)C)on1 (stereo not drawn)	-4	-6
O=C(CCC1CCCC1)N1CCC(Nc2cccnc2)C1 (stereo not drawn)	67*	-2
O=C1C(c2ccc(Cl)cc2)N(C2CC2)C(=O)CN1C1CCCCCC1 (stereo not drawn)	-9	-2
Cc1cc(C2(c3ccc(O)c(C)c3)C(=O)Nc3c(C)cc([N+](=O)[O-])cc32)ccc1O	-4	86*
c1ccc(N=C2C(Nc3ccccc3)=Nc3ccccc32)cc1	0	63*
COc1ccc(NC(=O)COc2ccc([N+](=O)[O-])cc2)c(OC)c1	-8	-2
COc1ccc(Cl)cc1S(=O)(=O)NCC(c1ccc2c(c1)CCN2C)N(C)C (stereo not drawn)	-10	69*
COCCn1cc2c3c(cccc31)CN(C(=O)Nc1cc(Cl)ccc1C)CC2	0	11
O=C(NCCCN1CCOCC1)c1cc(Sc2ccc(Cl)cc2)nc2ccccc12	-1	32
CCOc1ccc2c(=O)c(-c3ccccc3OC)coc2c1	-6	2
COCCC1CCN(C(=O)CN(C)C(=O)c2cccc(C)c2)CC1	0	2
COc1ccccc1/C=C1/SC(c2ccccc2)=NC1=O	-12	12
Cc1cc(NC2=NS(=O)(=O)c3cc([N+](=O)[O-])ccc32)c([N+](=O)[O-])cc1C	-1	0
O=[N+]([O-])c1ccc(C2Nc3c(Cl)cccc3C3C=CCC32)cc1 (stereo not drawn)	19	18
COc1cccc(CNC(=O)C2CN(C(=O)c3cccs3)CC23CCCCC3)c1OC (stereo not drawn)	2	14
O=[N+]([O-])c1ccc(/C=C/S(=O)(=O)N2C=Cc3ccccc3C2c2c[nH]c3ccccc23)cc1 (stereo not drawn)	2	57*

Assay outcomes deposited in PubChem by University of Kansas High Throughput Screening Laboratory.
